Screens (PubChem BioAssay)
CF NFkB block: blocks PAF-induced NF-kB reporter in cystic fibrosis cells | KKLEB NF-kB-GFP reporter, GFP fluorescence overnight | inhibition, % at 5 µM | actives 0.86% (n = 360,000);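 active = at least 50% inhibition at 5 µM, scaled per plate between neutral and stimulator controls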;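 also: PAF is a Pseudomonas aeruginosa culture filtrate used as stimulus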
TRPM1 prom inh: MITF TRPM1 promoter inhibition in SK-MEL-5 cells; actives 0.83% (n = 330,000); SK-MEL-5 TRPM1 promoter luciferase, 24 h; inhibition, % at 12.5 µM;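 active = mean inhibition across replicates of 60% or more, whatever share of single replicates reaches that level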
Peg3 prom inh: Peg3 promoter activity inhibition. HeLa PEG-Prom luciferase reporter, luminescence, overnight. inhibition, % at 20 µM. actives 1.7% (n = 360,000). AID 588405;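 active = inhibition of at least 50% at 20 µM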
ABHD5 PLIN5 PPI: ABHD5-PLIN5 protein interaction inhibition. Q00G26+Q8WTS1. AID 602281. Split G. princeps luciferase complementation, luminescence, 4 h. actives 0.78% (n = 360,000). inhibition, % at 4 µM;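 active = inhibition above the mean inhibition across every tested compound plus 3 SD, cut at about 22% in these data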
Target sequence (Q00G26 whole entry, looked up): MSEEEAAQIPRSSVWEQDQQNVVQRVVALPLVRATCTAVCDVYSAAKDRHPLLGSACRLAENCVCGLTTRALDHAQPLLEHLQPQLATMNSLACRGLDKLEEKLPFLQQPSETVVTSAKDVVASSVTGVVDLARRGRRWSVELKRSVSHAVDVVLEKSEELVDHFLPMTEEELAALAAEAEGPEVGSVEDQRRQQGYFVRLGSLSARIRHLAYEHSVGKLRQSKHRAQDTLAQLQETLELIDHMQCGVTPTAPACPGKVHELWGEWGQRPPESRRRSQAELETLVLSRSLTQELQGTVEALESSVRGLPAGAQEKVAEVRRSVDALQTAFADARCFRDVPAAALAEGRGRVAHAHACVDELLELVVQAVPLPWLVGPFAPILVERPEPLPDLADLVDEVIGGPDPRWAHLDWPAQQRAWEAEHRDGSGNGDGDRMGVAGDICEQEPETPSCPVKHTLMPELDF
Target sequence (Q8WTS1 whole entry, looked up): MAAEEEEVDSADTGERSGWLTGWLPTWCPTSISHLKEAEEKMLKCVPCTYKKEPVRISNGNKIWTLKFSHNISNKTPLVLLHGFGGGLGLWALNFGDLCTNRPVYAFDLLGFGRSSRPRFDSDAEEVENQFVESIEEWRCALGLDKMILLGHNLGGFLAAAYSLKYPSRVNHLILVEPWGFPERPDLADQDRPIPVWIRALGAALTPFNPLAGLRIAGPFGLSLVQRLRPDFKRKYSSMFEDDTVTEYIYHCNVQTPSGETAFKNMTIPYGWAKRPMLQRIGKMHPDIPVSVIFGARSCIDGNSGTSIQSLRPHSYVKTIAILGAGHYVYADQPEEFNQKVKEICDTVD
HIF-2a inh: inhibitors of HIF-2a; 786-0 RCC cells HIF-2a reporter, luciferase luminescence, overnight; inhibition, % at 18.8 µM; actives 0.72% (n = 360,000); AID 624352;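 active = inhibition of the luminescence signal of 40% or more relative to plate controls, in a single-dose primary screen at 18.75 µM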
KKLEB cytotox: reduces viability of KKLEB cystic fibrosis airway cells; AID 602141; KKLEB CF airway cells viability, ATPlite luminescence, overnight; hits give low values; cells stimulated with P. aeruginosa culture filtrate; activity change (cytotoxicity), % at 5 µM; actives 0.36% (n = 360,000);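 active = corrected activity change at or below -50% at 5 µM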
Large screens that a line does not name were inactive; ! = not active in a repeat. In the library only some 3% were active in any assay of this set; here they are far more common.

CCCCCCSc1cccc(-c2nc3ccccn3c2NCc2ccccc2)c1	Peg3 prom inh 73.7
CCN(Cc1ccccc1)C(=O)CCS(=O)(=O)c1ccc2c(c1)CCN2C(C)=O	none
CCOc1ccc(OCc2cccc(C(=O)N3CCCC3)c2)cc1	none
CCN1C(=O)/C(=C/N(C(C)=O)c2ccccc2)N(c2ccccc2)C1=S	HIF-2a inh 86.4
Cc1ccc2nc(/C(C#N)=C/c3ccc(-c4cccc([N+](=O)[O-])c4)o3)[nH]c2c1	Peg3 prom inh 115
Cc1cccc(NC(c2ccc(C)s2)c2ccc3ccc(C)nc3c2O)n1 (stereo unspecified)	HIF-2a inh 66
O=C(CN1C(=O)NC2(CCCCCC2)C1=O)Nc1ccccc1[N+](=O)[O-]	none
CNC(=O)/C(C#N)=C/c1ccc(OCCOc2ccccc2)cc1	none
CSc1ccccc1OCc1cc(C(=O)N2CCc3c(Cl)cccc3C2)no1	none
CCCCCCCCc1nc(SC(C)C(=O)O)n[nH]1 (stereo unspecified)	none
O=C(O)c1ccc(-c2ccc(/C=C3\NC(=O)N(Cc4ccc(Cl)cc4)C3=O)o2)cc1Cl	ABHD5 PLIN5 PPI 28
O=C(NCC1CCCO1)c1cccc2c1C(=O)c1ccc(N3CCC(Cc4ccccc4)CC3)cc1S2(=O)=O (stereo unspecified)	Peg3 prom inh 63
Clc1ccc(-n2cnc3c(Cl)ncnc32)cc1Cl	Peg3 prom inh 74.2
Cc1cccc(C)c1NC(=O)CNC(=O)c1ccc(COc2ccccc2)cc1	none
O=[N+]([O-])c1ccc2c(c1)CO[C@@]21O[C@H](CCO)C[C@H](O)[C@H]1O	none (no result: TRPM1 prom inh)
COc1ccc([C@@]23Oc4cc(OC)cc(OC)c4[C@]2(O)[C@H](O)[C@H](C(=O)N(C)C)[C@H]3c2ccccc2)cc1	CF NFkB block 60, TRPM1 prom inh 66, Peg3 prom inh 97, HIF-2a inh 56
CN1CCN(Cc2nc3ccccc3c(=O)n2Cc2nc(-c3ccc([N+](=O)[O-])cc3)cs2)CC1	TRPM1 prom inh 66, Peg3 prom inh 72
CC(C)(C)c1ccccc1NC(=O)N1CCNC(=O)C1CC(=O)Nc1ccc(F)cc1 (stereo unspecified)	none
Cc1ccc(-c2cc(C(=O)N3N=C(C(F)F)CC3(O)C(F)F)c3ccccc3n2)cc1C (stereo unspecified)	CF NFkB block 51.5, KKLEB cytotox -50.3
O=c1c2ccccc2oc2ccc(C#CC3(O)CCCCC3)cc12	KKLEB cytotox -57.3
Cc1ccc(Cc2c(-c3ccccc3)nc3c(C)cc(Br)cn23)cc1	none (no result: CF NFkB block, TRPM1 prom inh, Peg3 prom inh, KKLEB cytotox)
COc1ccc(N2CCN(C(=O)CSc3nnc(NC(=O)C4CCC4)s3)CC2)cc1	none
CC(C)n1nc(C(=O)Nc2ccc3c(c2)OCO3)c2ccccc2c1=O	none
CC1=CC(=O)C(C(C)C)=C/C1=C(\c1cc(C(C)C)c(OP(=O)(O)O)cc1C)c1ccccc1C(=O)O	Peg3 prom inh 67.0
Cc1ccc(S(=O)(=O)N2CCOC2CNC(=O)C(=O)NCCN(C)C)cc1 (stereo unspecified)	none
CCc1nc2ccc(C(=O)N3CCCC(C(N)=O)C3)cn2c1N(C=O)CC (stereo unspecified)	none (no result: TRPM1 prom inh)
O=C(NCCCN1CCOCC1)C1CCN(S(=O)(=O)c2ccccc2)CC1	none
Cn1c(CNc2ccc(Cl)cc2)nc2ccccc21	none
C=C1CCC[C@]2(C)C[C@H]3OC(=O)C(CNC(C)CCCC(C)C)[C@H]3CC12 (stereo partly specified)	Peg3 prom inh 103.6
Cc1cc(C)cc(NC(=O)/C(C#N)=C/c2cn(CC(=O)NCc3ccco3)c3ccccc23)c1	CF NFkB block 69.8, TRPM1 prom inh 83.9, Peg3 prom inh 74.5, KKLEB cytotox -71.8
N#Cc1ccc2sn(-c3ccccc3)c(=O)c2c1	ABHD5 PLIN5 PPI 34 (no result: TRPM1 prom inh)
CCOC(=O)/C=C/C(=O)Nc1ccc(S(=O)(=O)Nc2c(C)cc(C)cc2C)cc1	none
CC(C)c1c(Cl)c(O)c(-c2ccccc2)c(=O)n1-c1ccc(F)cc1	none
CCOC(=O)N1CCN(c2ncnc3c2[nH]c2ccc(F)cc23)CC1	none
COc1ccc(-n2c(-c3ccc(Br)cc3)c[n+]3c2CCc2ccccc2-3)cc1	TRPM1 prom inh 98
CC1(c2ccc3c(c2)OCCO3)NC(=O)N(CC(=O)Nc2c(F)cccc2F)C1=O (stereo unspecified)	none
Cc1nn(Cc2c(Cl)cccc2Cl)c(C)c1NC(=O)c1cnn2c(C(F)F)cc(-c3ccccc3)nc12	none
N#CCc1c(C#N)c(N)nc(N2CCOCC2)c1C#N	ABHD5 PLIN5 PPI 22.4
O=C1CSC(c2ccc3c(c2)OCO3)N1c1ccc(Oc2ccccc2)cc1 (stereo unspecified)	KKLEB cytotox -97
COc1ccc(NC(=O)Nc2ccc3c(c2)C(=O)N([C@H](C)CO)C[C@H](C)[C@@H](CN(C)Cc2ccc(Cl)c(Cl)c2)OCCCC[C@@H](C)O3)cc1	Peg3 prom inh 86.2 (no result: TRPM1 prom inh)
Cc1cc(NC(=O)CSc2nnc(COc3ccccc3)n2Cc2ccco2)no1	none
COC(=O)c1ccccc1NC(=O)CC(=O)Nc1ccccc1C(=O)OC	none
CC(C)n1nnnc1C1c2ccccc2C(=O)N1CCCn1ccnc1 (stereo unspecified)	none (no result: CF NFkB block, TRPM1 prom inh, Peg3 prom inh, KKLEB cytotox)
COc1ccc(C(=O)/C=C/Nc2ccc(S(=O)(=O)Nc3cc(OC)nc(OC)n3)cc2)c(OC)c1	none
N#C/C(=C/c1ccc(N2CCCCCC2)o1)c1ccc(F)cc1	ABHD5 PLIN5 PPI 71, HIF-2a inh 71
CCOC(=O)c1c(NC(=O)CNC2CCCCC2)sc(C)c1C	Peg3 prom inh 90.2
O=C(O)c1ccc(NC2=C/C(=N/S(=O)(=O)c3ccccc3)c3ccccc3C2=O)cc1	CF NFkB block 89.1, TRPM1 prom inh 62.7, HIF-2a inh 44.2
C[C@H](O)C(=O)C1=Nc2c(nc(N)[nH]c2=O)NC1	KKLEB cytotox -94.8
Cc1ccccc1N/C(SCc1ccc(Cl)cc1)=C(/C#N)C(=O)NCc1ccco1	none
Cn1c2ccccc2c(=O)c2ccc(C#CC3(N)CCCCC3)cc21	Peg3 prom inh 51.6
Cc1ccc(C)c(NC(=O)/C(C#N)=C/c2cn(CC(=O)NCc3ccco3)c3ccccc23)c1	Peg3 prom inh 51.1
Cc1c(C(=O)N2CCN(c3ccc([N+](=O)[O-])cc3)CC2)oc2ccccc12	none
COc1cccc(CNc2ncnc3ccc(-c4c(C)noc4C)cc23)c1	none
N#Cc1c(-c2ccc(Br)cc2)cc(-c2cccnc2)nc1N	none
CCc1ccc(S(=O)(=O)/N=C2\C=C(Nc3cccc(C(=O)O)c3)C(=O)c3ccccc32)cc1	CF NFkB block 95.8
COc1cc(OC)c(OC)cc1CNC(=O)c1cc(S(=O)(=O)N2CCOCC2)ccc1F	none
O=C(CCCCCCC(=O)Nc1ccccc1)NO	TRPM1 prom inh 84 (no result: CF NFkB block, KKLEB cytotox)
